Source: PubChem BioAssay AID1903 (Southern Research Specialized Biocontainment Screening …, 2009)
In all, about 310,000 compounds went through this assay and about 1,200 (0.39%) were called active. The rule behind the calls is not given here. These entries were drawn from the full list. Measured potencies and affinities stand elsewhere.

The molecules below were run against Large T antigen (Simian virus 40) (UniProt P03070) (assay: TAg ATPase/helicase activity blockers – biochemical (AID 1903)). Conditions: SV40 large T antigen ATPase/helicase inhibition assay; at 20 µM; stronger effect = higher value.
Sequence of Large T antigen (Simian virus 40) (P03070 whole entry, looked up): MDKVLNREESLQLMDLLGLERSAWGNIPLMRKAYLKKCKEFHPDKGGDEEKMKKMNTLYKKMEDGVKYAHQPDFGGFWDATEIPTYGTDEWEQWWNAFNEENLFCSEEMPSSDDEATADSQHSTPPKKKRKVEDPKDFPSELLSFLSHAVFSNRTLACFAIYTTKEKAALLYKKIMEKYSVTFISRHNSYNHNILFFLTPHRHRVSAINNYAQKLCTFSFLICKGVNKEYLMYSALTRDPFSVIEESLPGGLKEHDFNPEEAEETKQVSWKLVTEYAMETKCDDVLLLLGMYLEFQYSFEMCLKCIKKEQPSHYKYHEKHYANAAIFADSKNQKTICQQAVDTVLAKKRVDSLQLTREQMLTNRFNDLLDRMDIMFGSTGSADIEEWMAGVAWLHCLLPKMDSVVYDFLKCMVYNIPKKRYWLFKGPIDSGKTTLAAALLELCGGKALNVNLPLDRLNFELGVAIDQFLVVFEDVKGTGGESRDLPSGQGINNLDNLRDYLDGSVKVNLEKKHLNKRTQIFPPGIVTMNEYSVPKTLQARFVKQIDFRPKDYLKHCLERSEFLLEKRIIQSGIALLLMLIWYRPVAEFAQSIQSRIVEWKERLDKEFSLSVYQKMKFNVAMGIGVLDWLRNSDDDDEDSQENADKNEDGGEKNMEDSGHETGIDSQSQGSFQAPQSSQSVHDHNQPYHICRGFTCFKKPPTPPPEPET

inhibition, inactive:
COc1ccc(CN2CCN(C(=O)CC(C)C)CC2)c2ccccc12 0.53%
C/C(=C\C(=O)c1ncc(C(F)(F)F)cc1Cl)N(C)C 9.23%
Cn1cc(CN2CCC(n3nccc3NC(=O)Cc3ccccc3)CC2)cn1 2.67%
O=C(NC(NCC1CCCO1)C(Cl)(Cl)Cl)c1cccc2ccccc12 (configuration not stated) 2.66%
NC(=O)c1cc(-c2ccccc2)sc1NC(=O)CN1CCCCC1 25.6%
CCc1cccc(N(C(=O)c2csnn2)C(C(=O)NC(C)(C)C)c2ccncc2)c1 (configuration not stated) 14.2%
Cc1ccc(SCC(=O)Nc2ccc3c(c2)C(=O)N(C)C3=O)cc1 3.52%
CC(C)c1ccc(NC(=O)Cn2ncn3c(cc4ccccc43)c2=O)cc1 5.59%
CCN(c1ccc(NC(=O)COC(=O)CCC(=O)c2ccc(F)cc2)cc1)C(C)C 23.7%
CCN1CCN(CC(=O)Nc2ccc(N(C)C)cc2)CC1 15.6%
CCc1ccc(NC(=O)Cn2ncn3c(cc4ccccc43)c2=O)cc1 8.68%
O=C(CN1CCN(c2ccc(Cl)cc2)CC1)Nc1ccc(F)cc1 5.08%
CC(C)(C)NC(=O)CN1CCC(O)(c2ccccc2)CC1 -0.59%
CCN(CC)c1ccc(NC(=O)COC(=O)CCC(=O)c2ccc(F)cc2)cc1 26.6%
CCN(CC)c1ccc(NC(=O)CN2CCN(c3ccc(F)cc3)CC2)cc1 22.8%
O=C(NCCCN1CCOCC1)c1cccc(NC(=O)c2ccccc2)c1 8.5%
Cc1cc(C)n(Cc2ccc(NC(=O)c3c([N+](=O)[O-])c(C)nn3C)cc2)n1 21.7%
Cn1ccnc1/C(=N\NC(=O)c1ccccc1)c1cccc([N+](=O)[O-])c1 17.9%
Cc1nc2nc(C)c(CCC(=O)O)c(C)n2n1 8.37%
CCCCC(CC)C(=O)Nc1ccc(C)c(O)c1 (configuration not stated) 1.23%
CCOc1ccc(S(=O)(=O)n2cnc3ccccc32)cc1 12.2%
CCCc1cc2c(=O)n(NC(=O)c3nn(C)cc3[N+](=O)[O-])c(C)nc2s1 15.2%
CCCCOP(=O)(c1ccc(N(C)C)cc1)C(O)c1cccnc1 (configuration not stated) 7.96%
Cc1ccc(C(=O)NCc2ccncc2)cc1S(=O)(=O)Nc1cccc(C)c1C 2.57%
O=C(COC(=O)Cn1nnc2ccccc21)Nc1ccccc1Br 7.03%
COc1ccc(NC(=O)COC(=O)Cn2nnc3ccccc32)cc1 12.6%
O=C(NC1CCCC1)C1CCCN(S(=O)(=O)c2cnc[nH]2)C1 (configuration not stated) 5.21%
CCOC(=O)c1ccc(NC2c3ccccc3C(=O)N2c2ccccn2)cc1 (configuration not stated) 0.465%
Cc1ccccc1NC(=O)CC1SC(=O)N(c2ccccc2)C1=O (configuration not stated) 14%
O=C(CC1SC(=O)N(c2ccccc2)C1=O)Nc1ccccc1 (configuration not stated) 38.4%
CO/N=C/C(=N\Nc1cc(OC)cc(OC)c1)C(=O)c1ccccc1 9.31%
Cc1ccc(CNc2ccc3c(c2)ncn3C(C)(C)C)cc1 21.9%
CCn1cnc2cc(NCc3ccc(C)cc3)ccc21 35.2%
CCc1ccc(CNc2ccc3c(c2)ncn3CC)cc1 24.4%
CN(C)c1ccc(CNc2ccc3c(c2)ncn3C(C)(C)C)cc1 37.9%
CCN(CC)c1ccc(CNc2ccc3c(c2)ncn3CC)cc1 32.3%
CCc1ccc(CNc2ccc3c(c2)ncn3C)cc1 22.1%
Cc1nc2cc(-c3sccc3-n3cccc3)nn2c(C)c1C 5.6%
Cc1ccc(NS(=O)(=O)c2ccc(CCC(=O)NCc3cccnc3)cc2)cc1 7.61%
COC(=O)c1ccc(COc2cccc3c2CCN(Cc2ccccc2)C3=O)o1 4.93%
Brc1ccc2[nH]c3c(NCc4ccccn4)ncnc3c2c1 4.68%
O=C(Nc1ccccc1)N(Cc1ccccc1)C1=NCCS1 5.16%
O=C(O)COc1ccccc1/C=N/NC(=O)CN1CCN(Cc2ccccc2Cl)CC1 2.27%
CCOC(=O)c1c(NC(=O)/C=C\C(=O)O)sc(C)c1-c1ccccc1 12.2%
CCOC(=O)c1c(NC(=O)/C=C/C(=O)O)sc(C)c1-c1ccc(Cl)cc1 47.5%
CCOC(=O)CNc1c(-c2ccc(Cl)cc2)nc2cnccn12 14.1%
COCCNc1c(-c2ccc(O)cc2)nc2ccc(Cl)cn12 25.7%
CCOC(=O)CNc1c(-c2ccccc2)nc2ccc(Cl)cn12 13.6%
CCOC(=O)CNc1c(-c2ccc(OC)cc2)nc2ccc(Cl)cn12 19.4%
Cc1ccc2[nH]c(=O)c(-c3nc4ccccn4c3NCc3ccco3)cc2c1 26%
CC(C)c1ccc(Nc2nc(Cl)nc(NCc3ccco3)n2)cc1 23.9%
OCCNc1nc(Cl)nc(NCc2ccco2)n1 3.58%
O=C(Nc1c(-c2ccccc2)nc2ccccn12)c1ccco1 19.3%
Cc1ccc(CCNC(=O)C2CCCN(S(=O)(=O)c3cccc4nsnc34)C2)cc1 (configuration not stated) 4.61%
CN(C)/C=C/C(=O)c1ccc(Cl)c([N+](=O)[O-])c1 11.3%
Cc1ccc(-n2nnnc2SCC(=O)Nc2ccc(N3CCN(C)CC3)cc2)c(C)c1 17.6%
COc1ccc2[nH]cc(C(=O)CN3CCCCC3)c2c1 20.3%
O=C(NCCC1=CCCCC1)Nc1ccc2nsnc2c1 -1.37%
Cn1c(N)c(C(=O)COC(=O)c2ccc(S(=O)(=O)N3CCCCC3)cc2)c(=O)n(C)c1=O 2.82%
CCc1noc(C)c1C(=O)Nc1nnc(C2CCCCC2)s1 16%
COC(=O)c1c([N+](=O)[O-])c(OC)c(OC)c(OC)c1[N+](=O)[O-] 2.68%
COC(=O)[C@H](CCSC)NS(=O)(=O)c1ccccc1Br 24.3%
